Compound activity as filed in PubChem BioAssay.
TRHR enhancer – qHTS for Small Molecule Agonists and Allosteric Enhancers of Human TRH Receptor: Primary Screen for Enhancers. TRHR cells, fluo-8 calcium fluorescence, EC20 TRH enhancement. Thyrotropin-releasing hormone receptor (Homo sapiens), P34981. actives 0.66% (n = 360,000). AID 493056, 2011. enhancement, % at 2 µM; in the data active = enhancement above about 30%
Target sequence (P34981 whole entry, looked up): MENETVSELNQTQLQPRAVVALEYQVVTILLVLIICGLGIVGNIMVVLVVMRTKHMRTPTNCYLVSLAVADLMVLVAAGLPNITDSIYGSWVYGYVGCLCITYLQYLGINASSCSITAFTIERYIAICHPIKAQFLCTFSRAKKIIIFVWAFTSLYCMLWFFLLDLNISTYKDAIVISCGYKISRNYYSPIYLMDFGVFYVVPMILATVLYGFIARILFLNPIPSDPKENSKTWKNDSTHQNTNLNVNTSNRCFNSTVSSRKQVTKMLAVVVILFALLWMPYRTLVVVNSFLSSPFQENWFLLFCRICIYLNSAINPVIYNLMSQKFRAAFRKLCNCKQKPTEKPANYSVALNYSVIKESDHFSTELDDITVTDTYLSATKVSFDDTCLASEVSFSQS
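TRHR-expressing cells loaded with fluo-8 calcium dye were read kinetically (ex 480/em 530) during compound addition, then stimulated with an EC20 of TRH (10 nM final). Enhancement of the Gq-mediated intracellular calcium response was scored.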
D1 antagonist – Antagonist of Human D 1 Dopamine Receptor: qHTS. HEK293 TREx D1 cells, calcium flux, dopamine EC80; stronger effect = lower value. actives 3.2% (n = 360,000). activity change, negative = inhibition, % at 10 µM. AID 504652, 2011; in the data active = activity change below about -30%
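Tetracycline-induced HEK293 Trex D1 cells, force-coupled to calcium, dye-loaded; compounds added and read 180 s, then EC80 dopamine added and calcium flux tracked kinetically another 180 s.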
TRHR ag – qHTS for Small Molecule Agonists and Allosteric Enhancers of Human TRH Receptor: Primary Screen for Agonists; TRHR cells, calcium flux fluo-8, FDSS agonist mode; actives 0.18% (n = 360,000); activation, % at 2 µM
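Read-out: compound-evoked intracellular calcium rise in TRHR cells, fluo-8 dye, kinetic FDSS fluorescence at 1 s/cycle following a 10-cycle baseline. Cells cultured overnight before dye loading (30 min–1.5 h, RT).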
D1 agonist – Allosteric Agonists of the Human D1 Dopamine Receptor: qHTS; D(1A) dopamine receptor (Homo sapiens), P21728; actives 1% (n = 360,000); AID 504660, 2011; HEK293 T-REx D1 cells, calcium flux, agonist mode; activation, % at 2 µM
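Inducible HEK293 T-REx D1 cells, force-coupled to calcium signalling, were plated at 4000 cells/well with tetracycline and held overnight at 30 C. After no-wash calcium dye loading, compound-evoked calcium rise over 180 s flagged agonists.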
D1 potentiator – Potentiators of Human D1 Dopamine Receptor: qHTS; HEK293 TREx D1 cells, calcium flux, dopamine EC20 potentiation; AID 504651, 2011; actives 0.036% (n = 360,000); potentiation, % at 10 µM; D(1A) dopamine receptor (Homo sapiens), P21728; in the data active = potentiation above about 30%
Hits are given with their value; - = inactive. In the library only some 4.7% were active in any assay of this set; here they are far more common. Cut-off read from the data, not from the text of the source, unless noted: active = activation above about 30%; inactive = the rest.

SMILES	TRHR enhancer	D1 antagonist	TRHR ag	D1 agonist	D1 potentiator
CC1CCc2nc3ncn(Cc4ccccc4C#N)c(=O)c3cc2C1 (stereo not drawn)	-	-	-	-	-
CCOc1ccc(NS(=O)(=O)c2ccc(C(=O)N3CC(C)OC(C)C3)cc2)cc1 (stereo not drawn)	-	-59	-	113	-
Cc1nn(C)c(Cl)c1CN1CCCC(C(=O)Nc2cccc(-n3cccn3)c2)C1 (stereo not drawn)	-	-35	-	-	-
COc1ccccc1Nc1nnc(SCC(=O)Nc2nc(-c3ccc(F)cc3)cs2)s1	-	-	-	-	-
Cc1ccc(-c2cc3ccccc3nc2N)cc1	-	-98	-	-	-
CCc1nc2ccccc2c(C(=O)NCc2ccccc2)c1C	-	-48.8	-	-	-
O=C(Cn1cc(SCc2c(F)cccc2Cl)c2ccccc21)N1CCCC1	-	-	-	-	-
CCN(CC)CCNc1nc(C(F)(F)F)nc2c1nnn2Cc1ccccc1	-	-92	-	-	-
NS(=O)(=O)c1ccc(NC(=O)c2ccc(-c3ccccc3)cc2)cc1	-	-	-	-	-
Cc1cccc(NC(=O)c2nc[nH]c2C(=O)N[C@@H](C)C(=O)OCc2ccccc2)c1	-	-33	-	-	-
O=C(O)c1ccc(C(=O)Nc2cccc3cccnc23)cc1	-	-	-	-	-
COc1ccc(/C=N/NC(=O)CO/N=C(\C)c2cccs2)cc1	-	-	-	-	-
CC(CCc1ccccc1)NC(=O)CN1C(=O)NC2(CCCCC2)C1=O (stereo not drawn)	-	-	-	-	-
C=CCc1ccc(OCC(O)CN2CCN(c3ccccc3OC)CC2)c(OC)c1 (stereo not drawn)	-	-	-	-	-
Cc1oc(-c2ccccc2F)nc1CSCC(=O)N1CCN(c2ccccc2)CC1	-	-	-	-	-
CCn1cc(C(=O)N2CCN(c3cccc(C)c3C)CC2)c(=O)c2ccc(C)nc21	-	-	-	-	-
CC(=O)c1ccc(OC(=O)C2c3ccccc3Oc3ccccc32)cc1	-	-	-	-	-
O=S(=O)(Cc1ccccc1Cl)N1CCN(Cc2ccc3c(c2)OCO3)CC1	-	-34	-	41	-
CCOC(=O)C1CCN(C2=NC(=O)/C(=C/c3ccc(Cl)cc3)S2)CC1	-	-	-	-	-
COc1ccc(CC(=O)Nc2c3c(nn2C(C)(C)C)CS(=O)(=O)C3)cc1	-	-	-	-	-
CN1C(=O)c2cccc(NCCCN3C(=O)c4ccccc4C3=O)c2C1=O	-	-	-	-	-
COc1ccc2cc3cc(C(=O)NCCN4CCN(c5ccccc5F)CC4)oc3nc2c1	-	-	-	-	-
CCCn1c(=N)n(CC(O)COc2cccc(C)c2)c2ccccc21 (stereo not drawn)	-	-	-	44	-
CCN(CC)Cc1c(O)ccc2cc(-c3nc4ccccc4n3C)c(=O)oc12	-	-	-	-	-
CCOc1ccc(C(=O)Nc2ccc3nc(SCC(=O)N4CCOCC4)sc3c2)cc1	-	-	-	-	-
SMILES	TRHR enhancer	D1 antagonist	TRHR ag	D1 agonist	D1 potentiator
COC(=O)c1c(C)oc(C)c1S(=O)(=O)NCC1CC1	-	-	-	-	-
OC(CNCCC(c1ccccc1)c1ccccc1)COc1ccccc1 (stereo not drawn)	-	-61	-	-	-
COc1ccc(NC(=O)c2nc(S(C)(=O)=O)ncc2N(Cc2ccc(C)cc2)Cc2ccco2)cc1Cl	-	-	-	-	-
CCOc1ccc(NC(=O)CC2C(=O)N(CC)C(=S)N2NC(=O)c2ccncc2)cc1 (stereo not drawn)	-	-	-	-	-
CC(=O)Nc1ccc(OS(=O)(=O)c2ccc(C(C)(C)C)cc2)cc1	-	-56	-	-	-
Cc1ccc(CN2C(=O)c3ccccc3Sc3ccc(C(=O)N4CCOCC4)cc32)cc1	-	-	-	-	-
COCCCOc1ccnc(CS(=O)c2nc3ccccc3[nH]2)c1C (stereo not drawn)	-	-	-	-	-
CCOc1ccc(NC(=O)COc2ccc(-n3cnnn3)cc2)cc1	-	-	-	-	-
Cc1ccc(CNS(=O)(=O)NCc2ccccc2)cc1	38	-	-	-	-
Cc1ccc(OCC(=O)NNC(=O)Cc2ccc(S(=O)(=O)N3CCOCC3)s2)cc1	-	-49	-	-	-
Cc1cccc(CN2CCC(C(=O)Nc3cccc(-c4cccc(F)c4)c3)CC2)n1	-	-	-	-	-
CCCn1nc([N+](=O)[O-])c(C(C#N)c2nc3ccccc3o2)c(Cl)c1=O (stereo not drawn)	-	-	-	-	-
Cc1ccc(NS(=O)(=O)c2cccc(C(=O)N(C)Cc3cccs3)c2)cc1	-	-	-	-	-
COc1cc(NC(=O)CN2CCN(S(=O)(=O)/C=C/c3ccccc3)CC2)cc(OC)c1OC	-	-	-	-	-
O=C(NNS(=O)(=O)c1ccc(C(=O)NC2CCCC2)cc1)c1ccncc1	-	-	-	-	-
O=C(NCc1n[nH]c(=S)n1-c1ccccc1Cl)c1ccc(S(=O)(=O)N2CCCCC2)cc1	-	-	-	-	-
O=C(NNC(=O)c1ccccc1C(F)(F)F)c1csc(N2CCOCC2)n1	-	-51	-	-	-
CC(C)(C)c1ccc(Nc2nc(C#N)nc(NC3CCCC3)n2)cc1	-	-	-	-	-
Cc1cc(C)c2c(C)nn(-c3ccccc3)c2n1	-	-	-	36.6	-
O=C(CSc1nnc(COc2ccc(Cl)cc2)o1)N1CCCCC1	-	-31	-	-	-
Cc1oc(C(=O)Nc2ccc(O)cc2)cc1COc1ccccc1	-	-32.3	-	-	-
CNC(=S)N(CCc1c(C)[nH]c2ccccc12)Cc1ccco1	-	-38	-	-	-
CCOc1ccccc1NC(=S)N1CCCCCC1	-	-36.5	-	-	-
N#C/C(=C(/O)CSc1nnc(Cc2cccs2)n1C1CCCCC1)c1nc2ccccc2[nH]1	-	-	-	-	-
